# Measurements as given in PubChem BioAssay (NCATS).
# Active and inactive are the calls of the source. Calls follow the shape of the dose curve; as a rule, active = well fitted inhibition curve with a large enough effect; inconclusive = small, poorly fitted or top-dose-only effect; inactive = no such curve, though single readings can be large or run the other way.
# Assay: qHTS assay for measurement of the activity of small molecule inhibitors on Zika virus induced Caspase-3 activity in human astrocytoma cells (AID 1224859)
# Conditions: SNB-19 ZIKV-induced caspase-3/7, luminescence, 6 h; series mostly up to 45.7 µM
# Procedure, shortened: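 In SNB-19 cells plated at 250 cells/well and grown 16-20 h, compounds were applied 1 h before ZIKV (2 FFU/cell). Six hours later caspase-3/7 luminescence was recorded.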
row,SMILES,outcome
1,N#CCCN,inactive
2,CCNC(=O)[C@H]1O[C@@H](n2cnc3c(N)ncnc32)[C@H](O)[C@@H]1O,inactive
3,COc1ccc2c(c1)[C@@]13CCCC[C@H]1[C@@H](C2)NCC3,inactive
4,N[C@@H](Cn1ccc(=O)[nH]c1=O)C(=O)O,inactive
5,C=CCN1CC[C@]23c4c5ccc(O)c4O[C@@H]2/C(=N/N=C2\CC[C@@]4(O)C6Cc7ccc(O)c8c7[C@@]4(CCN6CC=C)[C@@H]2O8)CC[C@@]3(O)C1C5,inactive
6,CCN(CCCl)Cc1ccccc1Br,inactive
7,C[C@@H]1[C@@H]2Cc3ccc(O)cc3[C@@]1(C)CCN2CC1CC1,inactive
8,C[CH2][Hg][S]c1ccccc1C(=O)O,inactive
9,CN(N=O)c1cc(O)ccc1O,inactive
10,C[Se]C[C@H](N)C(=O)O,inactive
11,C[C@@H]1O[C@H](C[N+](C)(C)C)CS1,inactive
12,CC(=O)OCC1=C(C(=O)O)N2C(=O)[C@@H](NC(=O)CCC[C@@H](N)C(=O)O)[C@H]2SC1,inactive
13,CN(N=O)c1ccc(O)c(O)c1,inactive
14,C/C(O)=C(\C#N)C(=O)Nc1cc(Br)ccc1Br,inactive
15,C=CCN1CCc2cccc3c2[C@H]1Cc1ccc(O)c(O)c1-3,inactive
16,CC(C)[C@@]1(NC(=O)[C@@H]2C[C@@H]3c4cccc5[nH]cc(c45)C[C@H]3N(C)C2)O[C@@]2(O)[C@@H]3CCCN3C(=O)[C@H](Cc3ccccc3)N2C1=O,inactive
17,CC(Cc1ccc(OCC(=O)O)cc1)NCC(O)c1cccc(Cl)c1 (stereo not drawn),inactive
18,COc1ccc2c(c1)/C(=C/c1cnc[nH]1)C(=O)N2,inactive
